According to paper PMC7862700, “An all-to-all approach to the identification of sequence-specific readers for epigenetic DNA modifications on cytosine”:

Experiments:
Test in all cases: DAPPL (digital affinity profiling via proximity ligation, sequencing); 10 mM Tris-HCl pH 7.5, 50 mM NaCl, 1 mM DTT, 4% glycerol, room temperature, 30 min; GST-TFs on glutathione beads, 16-mer random dsDNA library, 0.1% formaldehyde crosslink after washing; high values mean tight binding
FEV = molecular target: T1, FEV (Homo sapiens, UniProt Q99581 1-238); conditions: protein: recombinant; tags: N-terminal GST; dsDNA, one strand shown
T1 sequence: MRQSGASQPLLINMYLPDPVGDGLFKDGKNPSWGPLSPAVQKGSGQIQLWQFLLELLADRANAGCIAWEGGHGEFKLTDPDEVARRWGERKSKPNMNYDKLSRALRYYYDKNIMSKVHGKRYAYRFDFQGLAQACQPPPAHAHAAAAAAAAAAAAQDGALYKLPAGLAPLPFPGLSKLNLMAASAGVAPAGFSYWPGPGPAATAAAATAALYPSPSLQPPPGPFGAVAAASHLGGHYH
In short: (§1)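 In yeast, human transcription factors were expressed with a GST fusion, then pulled down on glutathione beads and given DNA barcodes. Pooled with a tag-only sample, they were exposed to 200 nmole of a 16-mer random double-stranded DNA library (Tris/NaCl/DTT/glycerol buffer, room temperature, 30 min), washed, crosslinked with 0.1% formaldehyde, proximity-ligated using BsaI/T4 ligase for 1 h at 37 °C, PCR-amplified and read on an Illumina NextSeq500. Each hexamer's frequency of reads for a factor, divided by the matching frequency for the tag-only sample, gives the binding signal.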

ETV5 = ETV5 (Homo sapiens, UniProt P41161 1-510); conditions: protein: recombinant; tags: N-terminal GST; dsDNA, one strand shown
In short: as §1

HSF1 = HSF1 (Homo sapiens, UniProt Q00613 1-529); conditions: protein: recombinant; tags: N-terminal GST; chain copies: 3; dsDNA, one strand shown
In short: as §1

SPIC = molecular target: T2, SPIC (Homo sapiens, UniProt Q8N5J4 1-248); conditions: protein: recombinant; tags: N-terminal GST; dsDNA, one strand shown
T2 sequence: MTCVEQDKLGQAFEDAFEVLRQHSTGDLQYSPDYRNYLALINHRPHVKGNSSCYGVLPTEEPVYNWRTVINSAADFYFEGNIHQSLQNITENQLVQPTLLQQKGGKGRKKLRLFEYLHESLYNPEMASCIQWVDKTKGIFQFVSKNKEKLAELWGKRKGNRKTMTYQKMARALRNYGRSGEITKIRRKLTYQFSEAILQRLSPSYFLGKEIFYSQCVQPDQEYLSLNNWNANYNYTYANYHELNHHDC
In short: as §1

ELF4 = ELF4 (Homo sapiens, UniProt Q99607 1-663); conditions: protein: recombinant; tags: N-terminal GST; dsDNA, one strand shown
In short: as §1

ELK4 = molecular target: T3, ELK4 (Homo sapiens, UniProt P28324-2 1-405); conditions: protein: recombinant; tags: N-terminal GST; dsDNA, one strand shown
T3 sequence: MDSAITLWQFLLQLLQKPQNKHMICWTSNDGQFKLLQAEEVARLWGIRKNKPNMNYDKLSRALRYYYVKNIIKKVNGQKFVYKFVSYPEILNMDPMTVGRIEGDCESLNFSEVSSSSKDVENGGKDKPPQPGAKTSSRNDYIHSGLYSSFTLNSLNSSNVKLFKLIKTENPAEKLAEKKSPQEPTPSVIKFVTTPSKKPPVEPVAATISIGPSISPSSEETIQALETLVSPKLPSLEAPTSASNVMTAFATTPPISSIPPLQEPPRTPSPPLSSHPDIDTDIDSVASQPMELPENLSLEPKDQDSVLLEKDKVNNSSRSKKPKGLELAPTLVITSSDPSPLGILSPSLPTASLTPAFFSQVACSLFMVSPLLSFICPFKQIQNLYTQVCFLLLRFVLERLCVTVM
In short: as §1

ETV2 = molecular target: T4, ETV2 (Homo sapiens, UniProt O00321 1-342); conditions: protein: recombinant; tags: N-terminal GST; dsDNA, one strand shown
T4 sequence: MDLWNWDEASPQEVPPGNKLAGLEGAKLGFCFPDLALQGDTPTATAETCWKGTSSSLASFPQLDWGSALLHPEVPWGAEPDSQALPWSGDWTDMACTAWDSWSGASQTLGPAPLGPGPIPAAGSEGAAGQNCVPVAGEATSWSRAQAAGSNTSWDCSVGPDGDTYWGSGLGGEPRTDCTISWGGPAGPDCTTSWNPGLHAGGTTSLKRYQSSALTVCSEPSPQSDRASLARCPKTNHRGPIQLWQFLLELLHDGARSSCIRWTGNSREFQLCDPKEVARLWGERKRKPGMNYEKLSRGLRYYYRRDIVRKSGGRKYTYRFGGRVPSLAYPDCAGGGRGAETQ
In short: as §1

ELF3 = molecular target: T5, ELF3 (Homo sapiens, UniProt P78545 1-371); conditions: protein: recombinant; tags: N-terminal GST; dsDNA, one strand shown
T5 sequence: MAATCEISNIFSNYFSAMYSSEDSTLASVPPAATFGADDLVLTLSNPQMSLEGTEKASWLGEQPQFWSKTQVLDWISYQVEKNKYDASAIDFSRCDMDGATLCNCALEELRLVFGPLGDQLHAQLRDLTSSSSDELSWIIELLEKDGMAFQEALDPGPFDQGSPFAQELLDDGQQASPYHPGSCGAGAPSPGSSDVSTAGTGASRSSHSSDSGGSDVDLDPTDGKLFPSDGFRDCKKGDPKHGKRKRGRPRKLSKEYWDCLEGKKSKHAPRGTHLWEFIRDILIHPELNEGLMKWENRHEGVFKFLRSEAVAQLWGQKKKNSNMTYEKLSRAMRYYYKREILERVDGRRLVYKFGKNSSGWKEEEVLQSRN
In short: as §1

CRX = CRX (Homo sapiens, UniProt O43186 1-299); conditions: protein: recombinant; tags: N-terminal GST; dsDNA, one strand shown
In short: as §1

ETV1 = ETV1 (Homo sapiens, UniProt P50549 1-477); conditions: protein: recombinant; tags: N-terminal GST; dsDNA, one strand shown
In short: as §1

ERF = molecular target: T6, ERF (Homo sapiens, UniProt P50548 1-548); conditions: protein: recombinant; tags: N-terminal GST; dsDNA, one strand shown
T6 sequence: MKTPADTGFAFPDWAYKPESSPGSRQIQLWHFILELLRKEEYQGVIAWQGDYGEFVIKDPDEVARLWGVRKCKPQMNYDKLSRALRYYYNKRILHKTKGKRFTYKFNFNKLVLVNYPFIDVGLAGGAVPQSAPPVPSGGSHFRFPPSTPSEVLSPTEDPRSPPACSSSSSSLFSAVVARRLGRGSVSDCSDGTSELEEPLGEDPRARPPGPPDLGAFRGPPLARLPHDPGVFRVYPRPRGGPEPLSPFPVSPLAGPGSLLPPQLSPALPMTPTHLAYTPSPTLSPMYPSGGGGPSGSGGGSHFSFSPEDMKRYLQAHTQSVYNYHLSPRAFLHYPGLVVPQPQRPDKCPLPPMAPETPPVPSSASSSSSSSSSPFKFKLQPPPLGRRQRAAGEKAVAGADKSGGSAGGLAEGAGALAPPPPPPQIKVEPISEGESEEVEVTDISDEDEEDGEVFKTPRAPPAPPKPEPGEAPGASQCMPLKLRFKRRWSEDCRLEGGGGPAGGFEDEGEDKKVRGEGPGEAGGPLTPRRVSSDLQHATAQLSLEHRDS
In short: as §1

ETV3L = molecular target: T7, ETV3L (Homo sapiens, UniProt Q6ZN32 1-361); conditions: protein: recombinant; tags: N-terminal GST; dsDNA, one strand shown
T7 sequence: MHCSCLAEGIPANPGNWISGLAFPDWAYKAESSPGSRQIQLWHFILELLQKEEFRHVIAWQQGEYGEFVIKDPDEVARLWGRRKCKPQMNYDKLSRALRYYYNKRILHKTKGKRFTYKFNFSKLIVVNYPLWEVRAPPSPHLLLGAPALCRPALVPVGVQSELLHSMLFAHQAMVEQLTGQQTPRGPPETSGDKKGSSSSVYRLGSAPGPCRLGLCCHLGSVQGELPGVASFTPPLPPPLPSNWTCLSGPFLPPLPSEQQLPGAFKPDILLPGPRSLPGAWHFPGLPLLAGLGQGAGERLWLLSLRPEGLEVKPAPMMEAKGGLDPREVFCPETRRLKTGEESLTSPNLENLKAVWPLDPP
In short: as §1

ETS2 = molecular target: T8, ETS2 (Homo sapiens, UniProt P15036 1-469); conditions: protein: recombinant; tags: N-terminal GST; dsDNA, one strand shown
T8 sequence: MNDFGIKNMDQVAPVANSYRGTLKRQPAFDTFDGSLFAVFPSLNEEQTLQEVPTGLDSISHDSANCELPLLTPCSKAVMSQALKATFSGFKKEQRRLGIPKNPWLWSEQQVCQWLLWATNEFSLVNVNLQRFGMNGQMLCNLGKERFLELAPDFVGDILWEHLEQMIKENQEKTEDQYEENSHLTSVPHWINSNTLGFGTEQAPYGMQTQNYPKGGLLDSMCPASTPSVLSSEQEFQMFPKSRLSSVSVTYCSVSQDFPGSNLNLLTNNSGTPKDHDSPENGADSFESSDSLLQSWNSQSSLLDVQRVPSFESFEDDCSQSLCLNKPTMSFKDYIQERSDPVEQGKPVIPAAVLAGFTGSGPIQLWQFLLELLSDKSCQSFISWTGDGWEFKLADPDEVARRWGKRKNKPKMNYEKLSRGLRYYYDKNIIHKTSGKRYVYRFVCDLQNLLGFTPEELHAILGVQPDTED
In short: as §1

SPDEF = molecular target: T9, SPDEF (Homo sapiens, UniProt O95238 1-335); conditions: protein: recombinant; tags: N-terminal GST; dsDNA, one strand shown
T9 sequence: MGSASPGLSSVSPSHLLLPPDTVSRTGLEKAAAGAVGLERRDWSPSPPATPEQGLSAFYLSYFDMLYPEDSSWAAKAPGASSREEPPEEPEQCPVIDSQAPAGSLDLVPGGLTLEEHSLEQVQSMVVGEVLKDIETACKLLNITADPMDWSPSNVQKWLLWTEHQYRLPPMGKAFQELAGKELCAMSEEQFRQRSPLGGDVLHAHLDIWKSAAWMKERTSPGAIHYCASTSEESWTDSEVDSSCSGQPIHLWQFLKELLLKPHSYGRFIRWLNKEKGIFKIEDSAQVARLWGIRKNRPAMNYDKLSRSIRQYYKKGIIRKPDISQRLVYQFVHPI
In short: as §1

ETV7 = molecular target: T10, ETV7 (Homo sapiens, UniProt Q9Y603 1-341); conditions: protein: recombinant; tags: N-terminal GST; dsDNA, one strand shown
T10 sequence: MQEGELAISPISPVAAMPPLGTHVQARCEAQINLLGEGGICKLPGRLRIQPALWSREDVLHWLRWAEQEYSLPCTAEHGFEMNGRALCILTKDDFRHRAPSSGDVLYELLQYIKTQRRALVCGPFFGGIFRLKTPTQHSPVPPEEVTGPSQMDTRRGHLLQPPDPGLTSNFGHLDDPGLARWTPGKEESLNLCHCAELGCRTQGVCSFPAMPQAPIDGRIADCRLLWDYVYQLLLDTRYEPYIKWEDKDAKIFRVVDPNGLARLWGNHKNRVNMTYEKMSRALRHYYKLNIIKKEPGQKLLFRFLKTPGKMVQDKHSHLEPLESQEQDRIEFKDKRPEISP
In short: as §1

ELF5 = molecular target: T11, ELF5 (Homo sapiens, UniProt Q9UKW6-2 1-255); conditions: protein: recombinant; tags: N-terminal GST; dsDNA, one strand shown
T11 sequence: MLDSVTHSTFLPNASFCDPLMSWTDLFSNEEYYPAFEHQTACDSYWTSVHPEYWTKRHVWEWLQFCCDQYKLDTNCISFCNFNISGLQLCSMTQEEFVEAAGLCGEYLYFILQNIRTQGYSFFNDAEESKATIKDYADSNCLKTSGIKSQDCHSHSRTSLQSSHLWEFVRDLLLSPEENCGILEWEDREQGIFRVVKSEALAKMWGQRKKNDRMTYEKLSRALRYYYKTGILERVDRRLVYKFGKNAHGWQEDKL
In short: as §1

ETV3 = molecular target: T12, ETV3 (Homo sapiens, UniProt P41162-2 1-143); conditions: protein: recombinant; tags: N-terminal GST; dsDNA, one strand shown
T12 sequence: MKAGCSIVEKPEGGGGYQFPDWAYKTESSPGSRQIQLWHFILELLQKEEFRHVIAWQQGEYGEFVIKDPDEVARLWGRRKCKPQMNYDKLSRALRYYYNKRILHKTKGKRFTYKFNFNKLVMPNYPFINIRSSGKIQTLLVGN
In short: as §1

ETV6 = ETV6 (Homo sapiens, UniProt P41212 1-452); conditions: protein: recombinant; tags: N-terminal GST; dsDNA, one strand shown
In short: as §1

ETV1, sequence (P50549 whole entry): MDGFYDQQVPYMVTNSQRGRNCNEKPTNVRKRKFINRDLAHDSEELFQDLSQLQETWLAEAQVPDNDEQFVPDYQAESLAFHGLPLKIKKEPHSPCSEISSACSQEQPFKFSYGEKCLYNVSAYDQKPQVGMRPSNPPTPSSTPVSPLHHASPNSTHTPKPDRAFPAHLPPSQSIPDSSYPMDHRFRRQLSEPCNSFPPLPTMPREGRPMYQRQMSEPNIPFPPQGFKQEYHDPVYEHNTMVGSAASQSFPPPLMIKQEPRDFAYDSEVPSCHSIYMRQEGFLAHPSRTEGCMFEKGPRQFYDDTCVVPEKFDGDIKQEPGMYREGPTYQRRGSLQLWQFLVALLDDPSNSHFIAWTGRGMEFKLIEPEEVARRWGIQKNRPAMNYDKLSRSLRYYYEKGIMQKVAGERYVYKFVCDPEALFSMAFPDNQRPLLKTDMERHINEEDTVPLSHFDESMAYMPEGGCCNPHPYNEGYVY
CRX, sequence (O43186 whole entry): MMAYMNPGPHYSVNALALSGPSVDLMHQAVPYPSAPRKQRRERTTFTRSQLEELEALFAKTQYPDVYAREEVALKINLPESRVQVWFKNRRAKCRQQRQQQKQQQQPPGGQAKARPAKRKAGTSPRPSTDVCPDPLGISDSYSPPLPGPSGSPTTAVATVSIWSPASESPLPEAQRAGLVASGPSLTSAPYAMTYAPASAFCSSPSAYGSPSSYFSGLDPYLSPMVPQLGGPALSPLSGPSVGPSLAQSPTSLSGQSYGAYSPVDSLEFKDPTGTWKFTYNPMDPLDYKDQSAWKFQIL
ETV5, sequence (P41161 whole entry): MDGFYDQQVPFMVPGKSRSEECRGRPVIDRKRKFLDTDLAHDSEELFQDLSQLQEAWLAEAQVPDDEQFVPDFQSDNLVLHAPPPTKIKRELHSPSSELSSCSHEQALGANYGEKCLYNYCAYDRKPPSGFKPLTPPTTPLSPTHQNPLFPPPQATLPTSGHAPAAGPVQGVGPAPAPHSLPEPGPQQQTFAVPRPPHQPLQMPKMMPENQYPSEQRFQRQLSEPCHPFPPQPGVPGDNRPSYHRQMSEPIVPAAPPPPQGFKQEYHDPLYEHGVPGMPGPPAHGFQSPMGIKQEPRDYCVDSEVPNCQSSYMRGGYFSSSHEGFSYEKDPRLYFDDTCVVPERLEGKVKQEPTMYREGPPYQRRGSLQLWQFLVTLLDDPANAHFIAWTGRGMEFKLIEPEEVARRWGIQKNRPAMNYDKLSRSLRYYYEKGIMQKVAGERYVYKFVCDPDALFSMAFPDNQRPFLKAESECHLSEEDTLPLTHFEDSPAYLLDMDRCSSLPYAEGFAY
ETV6, sequence (P41212 whole entry): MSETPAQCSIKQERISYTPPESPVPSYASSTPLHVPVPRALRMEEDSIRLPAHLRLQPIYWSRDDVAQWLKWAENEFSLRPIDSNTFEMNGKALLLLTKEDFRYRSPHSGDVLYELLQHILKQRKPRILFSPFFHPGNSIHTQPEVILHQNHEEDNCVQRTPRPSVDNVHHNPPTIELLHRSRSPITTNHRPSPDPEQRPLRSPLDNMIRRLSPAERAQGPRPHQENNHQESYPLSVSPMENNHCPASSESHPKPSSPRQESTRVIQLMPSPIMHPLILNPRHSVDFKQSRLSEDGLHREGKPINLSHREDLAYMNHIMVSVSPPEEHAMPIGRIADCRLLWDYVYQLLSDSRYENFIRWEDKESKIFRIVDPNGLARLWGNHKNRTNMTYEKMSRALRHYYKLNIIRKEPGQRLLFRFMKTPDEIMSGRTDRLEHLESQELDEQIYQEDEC
HSF1, sequence (Q00613 whole entry): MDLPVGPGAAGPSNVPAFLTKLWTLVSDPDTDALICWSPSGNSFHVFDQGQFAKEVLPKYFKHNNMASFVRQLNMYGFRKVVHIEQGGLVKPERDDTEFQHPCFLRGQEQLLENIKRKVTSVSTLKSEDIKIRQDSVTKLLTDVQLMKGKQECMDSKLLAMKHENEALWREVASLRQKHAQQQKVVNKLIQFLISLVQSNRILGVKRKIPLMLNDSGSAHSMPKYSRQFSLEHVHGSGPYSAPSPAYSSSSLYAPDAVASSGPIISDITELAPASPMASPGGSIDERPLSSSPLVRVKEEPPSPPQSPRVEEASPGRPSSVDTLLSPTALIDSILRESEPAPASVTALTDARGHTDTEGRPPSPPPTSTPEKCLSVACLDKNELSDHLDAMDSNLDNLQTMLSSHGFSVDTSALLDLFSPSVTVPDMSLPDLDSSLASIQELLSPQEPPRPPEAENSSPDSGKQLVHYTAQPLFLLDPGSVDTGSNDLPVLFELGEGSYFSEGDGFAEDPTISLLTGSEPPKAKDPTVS
ELF4, sequence (Q99607 whole entry): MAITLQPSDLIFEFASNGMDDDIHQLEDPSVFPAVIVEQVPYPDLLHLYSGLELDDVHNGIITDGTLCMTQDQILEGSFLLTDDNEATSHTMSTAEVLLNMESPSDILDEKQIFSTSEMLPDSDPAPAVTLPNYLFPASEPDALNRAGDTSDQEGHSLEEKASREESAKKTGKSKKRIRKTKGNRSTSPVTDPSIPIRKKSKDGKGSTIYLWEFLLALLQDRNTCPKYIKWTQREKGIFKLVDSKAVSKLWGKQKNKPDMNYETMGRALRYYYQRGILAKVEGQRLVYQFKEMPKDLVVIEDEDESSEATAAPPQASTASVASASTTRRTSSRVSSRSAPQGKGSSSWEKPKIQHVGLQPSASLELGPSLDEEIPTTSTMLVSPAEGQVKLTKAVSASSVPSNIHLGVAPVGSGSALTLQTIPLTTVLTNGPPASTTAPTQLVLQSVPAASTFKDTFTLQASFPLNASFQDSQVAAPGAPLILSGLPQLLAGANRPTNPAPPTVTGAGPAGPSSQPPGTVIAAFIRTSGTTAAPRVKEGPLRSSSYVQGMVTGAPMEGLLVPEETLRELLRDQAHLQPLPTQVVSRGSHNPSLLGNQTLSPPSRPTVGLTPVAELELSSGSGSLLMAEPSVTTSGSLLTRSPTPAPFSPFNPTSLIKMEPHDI

Sequence: TCTGTG
- binding signal (FEV): 1.07 fold enrichment (6-mer frequency, TF over GST control)
- binding signal (ETV5): 1.08 fold enrichment (6-mer frequency, TF over GST control)
- binding signal (HSF1): 1.05 fold enrichment (6-mer frequency, TF over GST control)
- binding signal (SPIC): 1.34 fold enrichment (6-mer frequency, TF over GST control)
- binding signal (ELF4): 1.2 fold enrichment (6-mer frequency, TF over GST control)
- binding signal (ELK4): 1.21 fold enrichment (6-mer frequency, TF over GST control)
- binding signal (ETV2): 1.1 fold enrichment (6-mer frequency, TF over GST control)
- binding signal (ELF3): 1.07 fold enrichment (6-mer frequency, TF over GST control)
- binding signal (CRX): 1.09 fold enrichment (6-mer frequency, TF over GST control)
- binding signal (ETV1): 1.16 fold enrichment (6-mer frequency, TF over GST control)
- binding signal (ERF): 1.15 fold enrichment (6-mer frequency, TF over GST control)
- binding signal (ETV3L): 1.2 fold enrichment (6-mer frequency, TF over GST control)
- binding signal (ETS2): 1.13 fold enrichment (6-mer frequency, TF over GST control)
- binding signal (SPDEF): 1.06 fold enrichment (6-mer frequency, TF over GST control)
- binding signal (ETV7): 1.26 fold enrichment (6-mer frequency, TF over GST control)
- binding signal (ELF5): 1.04 fold enrichment (6-mer frequency, TF over GST control)
- binding signal (ETV3): 1.04 fold enrichment (6-mer frequency, TF over GST control)
- binding signal (ETV6): 1.07 fold enrichment (6-mer frequency, TF over GST control)
